Screening results from PubChem.
The entries come from a sample that favours hits as a whole.
Anaer choline gr = inhibitors of anaerobic choline-dependent gram-negative bacterial growth. Gram-negative bacterium anaerobic choline minimal medium, absorbance growth; hits give low values. calls only. 55,000 compounds, 0.2% hits; call rule not given here
* marks the source's active call; other numbers are inactive results; ! = not confirmed by another sample.

CCc1ccc(NC(=O)N2CC=C(c3c[nH]c4ccccc34)CC2)cc1 was read as Anaer choline gr inactive.
`COc1ccc(C2Nc3ccccc3-n3cc4c(=O)n(C)c(=O)n(C)c4c32)c(OC)c1` (stereo not drawn) gave Anaer choline gr active.
For CN(C)c1cc(OC2CCN(C(=O)Cc3cccs3)C2)ncn1 (stereo not drawn) the results were Anaer choline gr inactive.
Screening Cc1[nH]c(C)c(S(=O)(=O)N2CCC(C(=O)Nc3ccc(Cl)cc3)CC2)c1C(=O)N1CCCC1 returned Anaer choline gr inactive.
For Cc1ccc(C2Nc3ccccc3-n3cc4c(=O)n(C)c(=O)n(C)c4c32)c(O)c1 (stereo not drawn) the results were Anaer choline gr active.
Screening Cc1[nH]c(C)c(S(=O)(=O)N2CCC(C(=O)N3CCc4ccccc43)CC2)c1C(=O)N1CCCCC1 returned Anaer choline gr inactive.
O=C(CCC(=O)N1CCc2cc(S(=O)(=O)NCc3ccc4c(c3)OCO4)ccc21)N1CCCC1 was read as Anaer choline gr inactive.
O=C(Nc1ccc(Cl)cc1)N1CC=C(c2c[nH]c3ccccc23)CC1 was read as Anaer choline gr inactive.
`COC(=O)c1ccc(NC(=O)NCCn2cnc3cc(C(=O)N(C)C)ccc32)cc1` gave Anaer choline gr inactive.
`CCN(CC)S(=O)(=O)c1ccc2c(c1)nnn2C1CCN(C(=O)NC(C)C)CC1` gave Anaer choline gr inactive.
CN1CCc2c(sc(NC(=O)C3CC3)c2-c2nc3ccccc3s2)C1 was read as Anaer choline gr inactive.
`CC(C)N1CCc2c(sc(NC(=O)C3CC3)c2-c2nc3ccccc3s2)C1` gave Anaer choline gr active.
`CCOc1ccc(NC(=O)C(CC)Sc2nc3ncccc3[nH]2)cc1` (stereo not drawn) gave Anaer choline gr active.
Screening O=C(NCc1ccnc(N2CCCCC2)c1)Nc1ccc(F)c(Cl)c1 returned Anaer choline gr active.
Screening Cn1cc(C(=O)NCCCN2CCCC2=O)c2[nH]c(=O)n(-c3ccc(Cl)cc3)c(=O)c21 returned Anaer choline gr inactive.
`CN1CCCN(c2ncnc3c2CCC3)CC1` gave Anaer choline gr inactive.
c1ccc(N2CCN(c3ncnc4c3CCC4)CC2)nc1 was read as Anaer choline gr inactive.
For CC1CN(C(=O)C2CCN(S(=O)(=O)c3cccnc3)CC2)c2ccccc2O1 (stereo not drawn) the results were Anaer choline gr inactive.
For O=C(NCc1ccnc(N2CCSCC2)c1)Nc1ccc(F)cc1F the results were Anaer choline gr inactive.
CCn1c(CN(c2ccc(F)cc2)S(C)(=O)=O)nnc1SCC(=O)c1ccccc1 was read as Anaer choline gr inactive.
For O=C(CCc1nc(CSc2nnc(-c3ccccc3)o2)no1)Nc1ccc(Br)cc1 the results were Anaer choline gr inactive.
For O=S(=O)(NCCc1n[nH]c(Cc2cccc(F)c2)n1)c1cccc2nsnc12 the results were Anaer choline gr inactive.
Screening O=C(CSc1nc2nc[nH]c2c(=O)[nH]1)N1CCCC1 returned Anaer choline gr inactive.
Screening COc1ccc(C(=O)NC(=NCc2ccncc2)Nc2ccccc2)cc1OC returned Anaer choline gr inactive.
CC1CCN(c2ccc(NC(=O)c3ccccc3Cl)c(C(=O)O)c2)CC1 was read as Anaer choline gr active.
Screening O=C1Nc2cc(C(=O)N3CCN(c4ccccn4)CC3)ccc2NC1CS(=O)(=O)Cc1cccc(Cl)c1 (stereo not drawn) returned Anaer choline gr inactive.
For Cn1c(=O)c2nc(S(=O)(=O)CCC(=O)N3CCCCC3)n(C)c2n(C)c1=O the results were Anaer choline gr inactive.
O=S(=O)(NCc1ccc(Br)cc1)c1ccc2c(c1)-c1oncc1CO2 was read as Anaer choline gr inactive.
For CCSc1nc2ccc(NS(=O)(=O)c3ccccc3)cc2s1 the results were Anaer choline gr inactive.
`COc1ccccc1-c1nc(SCc2cc(=O)n3oc(C)cc3n2)n[nH]1` gave Anaer choline gr inactive.
`NC[C@@H]1O[C@H](c2ccccc2)Cc2c1ccc(O)c2O` gave Anaer choline gr inactive.
For COc1ccc(N(Cc2nc3nc(C)cc(=O)n3[nH]2)C(=O)C(C)C)cc1 the results were Anaer choline gr inactive.
Screening CCCCn1c(=O)[nH]c2c(C(=O)N3CCC(C(=O)OCC)CC3)snc2c1=O returned Anaer choline gr inactive.
Screening Cn1nc(C(=O)NCc2ccc(Cl)cc2)c2c1CCN(C(=O)C1CC1)C2 returned Anaer choline gr inactive.
For CCn1c(CN(c2ccc(F)cc2)S(C)(=O)=O)nnc1SCC(=O)Nc1ccc(F)cc1F the results were Anaer choline gr active.
For Cc1ccc(C(=O)NCCOc2ccc(-c3ccccc3)nn2)cc1 the results were Anaer choline gr inactive.
COC(=O)c1nc2ccccc2nc1NC1CCC(C)CC1 (stereo not drawn) was read as Anaer choline gr inactive.
For CC(=O)N1CCc2cc(S(=O)(=O)CCC(=O)Nc3ccc(Cl)cc3C)ccc21 the results were Anaer choline gr inactive.
For CC(C)c1ccc(-c2noc(SCC(=O)NCC3CCCO3)n2)cc1 (stereo not drawn) the results were Anaer choline gr active.
COc1ccc(-c2n[nH]c(CCNC(=O)Nc3ccc(C)c(C)c3)n2)cc1 was read as Anaer choline gr inactive.
For c1nc2c(c(N3CCC(N4CCCCC4)CC3)n1)CCC2 the results were Anaer choline gr active.
Cc1[nH]c(C)c(S(=O)(=O)N2CCC(C(=O)N3CCN(C4CCCCC4)CC3)CC2)c1C(=O)N1CCCC1 was read as Anaer choline gr active.
`O=C(Nc1ccc(N2CCN(C3CCCCC3)CC2)cc1C(=O)O)c1ccccc1Cl` gave Anaer choline gr inactive.
Screening COc1ccc(-c2nn3c(CSc4ccccc4)nnc3s2)cc1 returned Anaer choline gr inactive.
For CC1(C(=O)NC2CCCC2)Cn2c(cc3ccccc32)C(=O)N1c1ccc2c(c1)OCCO2 (stereo not drawn) the results were Anaer choline gr inactive.
For O=C(CCC(=O)N1CC=C(c2c[nH]c3ccccc23)CC1)NCc1cccc(Cl)c1 the results were Anaer choline gr active.
For O=C(CC1CC1)N1CCCN(Cc2noc(-c3ccccc3)n2)CC1 the results were Anaer choline gr active.
Screening CCn1c(CN(c2ccc(F)cc2)S(C)(=O)=O)nnc1SCC(=O)c1ccc(Cl)cc1 returned Anaer choline gr inactive.
For Cn1c(=O)c2cn3c(c2n(C)c1=O)C(c1ccc(O)c(O)c1)Nc1ccccc1-3 (stereo not drawn) the results were Anaer choline gr inactive.
For Cc1ccc(C)c(N2CCN(C(=O)c3cc(S(=O)(=O)N4CCCC4)ccc3Cl)CC2)c1 the results were Anaer choline gr inactive.
For COc1ccc(C2CC(=O)C3=C(C2)Nc2onc(C)c2C3c2cccnc2)cc1 (stereo not drawn) the results were Anaer choline gr inactive.
For CCCCC/C=C\CC1OC1C/C=C\C/C=C\CCCC(=O)O (stereo not drawn) the results were Anaer choline gr inactive.
CCOc1ccc(NC(=O)C(C)Sc2nc3c(c(=O)[nH]2)CCCC3)cc1 (stereo not drawn) was read as Anaer choline gr inactive.
For O=C(c1ccc(N2C(=O)CCS2(=O)=O)cc1)N1CCc2ccccc2C1 the results were Anaer choline gr inactive.
`CCOc1cccc(C2Nc3ccccc3-n3cc4c(=O)n(C)c(=O)n(C)c4c32)c1O` (stereo not drawn) gave Anaer choline gr inactive.
COCCN1CCc2nc(SCc3ccc(F)cc3Cl)[nH]c(=O)c2C1 was read as Anaer choline gr inactive.
Screening CCCN1C(=O)c2c(C(=O)Nc3ccccc3CC)ncn2CC1(C)C(=O)NCc1ccccc1 (stereo not drawn) returned Anaer choline gr inactive.
